Measurements taken from the supplement of paper PMC10338343.
± gives the standard deviation.

Test system: EfPiwi piRISC loaded with L1MC piRNA (26 nt)
Assay: pre-steady-state target cleavage rate (min^-1); auxiliary factor: 500 nM Ephydatia muelleri Gtsf1; guide: L1MC piRNA 5'p-UAACUAAAUACUAUGCAAGCUGUAGG; MIWI and MILI are mouse PIWI proteins and EfPiwi is from a freshwater sponge; tags in brackets are library labels; higher = faster piRNA-guided slicing of the target
Outline: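 Active affinity-purified piRISC (1 nM) loaded with one synthetic guide was mixed with a transcribed, DNA-blocked target RNA library (0.1 nM), with or without 500 nM GTSF1 partner protein, in HEPES–potassium acetate buffer at 33 °C for 0–8 or 0–960 min. Uncleaved targets were sequenced, normalised to depth and to weakly complementary targets, and pooled across three trials, with k3 capped at 0.0001 min^-1. The pre-steady-state cleavage rate was determined with a burst-and-steady-state fit.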

Sequence | pre-steady-state target cleavage rate
UCCUGGUACAGCUUGCAUAGUAGUUAGUUA | 0.00515 ± 0.0021
UCCUGGAACAGCUUGCAUAGUAUUUGAGUUA | 0.00552 ± 0.0019
UCCUGGUACAGCAUGCAUAGUAUAUAGUUA | 0.00569 ± 0.0031
UCCUGGAUGAGAUUGCAUAGUAUUUAGUUA | 0.00463 ± 0.0025
UCCUGGAUGUGCUAGCAUAGUAUUUAGUUA | 0.00573 ± 0.0027
UCCUGGAACUGCUUGCAUAGUUUUUAGUUA | 0.00498 ± 0.0026
UCCUGCUACACCUUGGAUAGUAUUUAGUUA | 0.00538 ± 0.0021
UCCUGGAUGUCCUUGCAUAGUAUGUUAGUUA | 0.00355 ± 0.0035
UCCUGGAUCAGCUUGCAUAGUAUUGAGUUA | 0.00662 ± 0.0024
UCCUGCUACAGCUUCCAUAGUAUUUACAAA | 0.00279 ± 0.0021
UCCUCCUAUAGCUUGCAUAGUAUUUAGUUA | 0.0108 ± 0.0034
UCCUGGAUGUCGAUGCUUAGAAUUUAGUUA | < 0.0001
UCCUCCUAGAGCUAGCAUAGUAUUUAGUUA | 0.0136 ± 0.0043
UCCUGCUACAGCUUCGAUAGUAUUUAGUAA | 0.00315 ± 0.0026
UCCUGCUACAGCUUCCAUAGUAUAUAGUUA | 0.00251 ± 0.0024
UCCUCCUACAGCUUGCAUAGUCAUUUAGUUA | 0.00268 ± 0.0025
UCCUGCUAGUGCUUGCAUAGUAUUUAGAAA | 0.00258 ± 0.0014
UCCUGCUACAGCUCGCAUAGUAUUUAGUUA | 0.0122 ± 0.0028
UCCUGGAUGUCGAACCCUAGUAUUUAGUUA | < 0.0001
UCCUGCAACAGCUUGCAUAGUUUUUAGUUA | 0.00727 ± 0.0019

Sequence | pre-steady-state target cleavage rate
UCCUGGAUGUCGAACGAUAGUCAUUUAGUUA | < 0.0001
UCCUGGAUCAGCUUGAAUAGUAUUUAGUUA | 0.0605 ± 0.015
UCCUGGAACAGCUUCCAUAGUAUUUAGAAA | 0.00411 ± 0.0022
UCCUGGAUGUCGAACGUUAGUAUGUUAGUUA | < 0.0001
UCCUGGAUCCGCUUGCAUAGUAUUUAGUUA | 0.146 ± 0.029
UCCUGGAACAGCUAGCUUAGUAUUUAGUUA | 0.00846 ± 0.0037
UCCUGGAACAGCAUGCAUAGUAUUUAGUAA | 0.00384 ± 0.0023
UCCUGGAUGAGCUUGCAUACUAUUUAGAUA | 0.00231 ± 0.0021
UCCUGGAUGUCGAACCAUUCAAUUUAGUUA | < 0.0001
UCCUGGAUCAGGUUGCAUACUAUUUAGUUA | 0.00262 ± 0.0019
UCCUGGAUGUCGAACGUUACUAUUUAGUUA | < 0.0001
UCCUGGAUGUCGAACGAUAGUAUUUAGUUA | < 0.0001
UCCUGCUACAGCUUGCUUUGUAUUUAGUUA | 0.00538 ± 0.003
UCCUGGAUGUCGUUGCAAACUAUUUAGUUA | < 0.0001
UCCUGGAUGUCGAUGCAUACUAUUAAGUUA | < 0.0001
UCCUGGUACAGCUAGCAUAGUAUUUAGUUA | 0.0085 ± 0.0027
UCCUCCUACAGCUUGCAUAUAUUUAGUUA | 0.00725 ± 0.0034
UCCUGGAUGUCGAACGAUACUAUUUUGUUA | < 0.0001
UCCUCCUACAGCUUGCGAUAGUAUUUAGUUA | 0.00839 ± 0.0023
UCCUGGAACAGCUUGGAUAGUAUUUAGUUA | 0.0302 ± 0.0072
